The record followed here is PubChem BioAssay (EPA / NIEHS).

Structures are written as SMILES. Values joined by “and” are separate entries in the source; they are usually repeats but may differ in a detail not shown here. Equal entries are not always repeated. Records with an inconclusive call do not appear. Some compounds were tested as several samples or in several runs, with calls that do not always agree. Active and inactive are the calls of the source. The calls were made as follows, unless noted: active = hit-call score of the fitted dose curve at least 0.9, where 1 is the maximum; inactive = score below 0.9.

Read-out in assay [1]: Matrix Metallopeptidase 9 (MMP9), MMP9 (gene 4318)
The assay can be described thus: BSK_BE3C_MMP9: BioMAP Diversity Plus: BE3C Assay for Matrix Metallopeptidase 9 (MMP9) Biomarker Activity (AID 2284283). The settings on record: primary human bronchial epithelial cells. The essentials: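 Human primary bronchial epithelial cells exposed 24 h to compound. MMP9 quantified by ELISA. SRB total-protein staining of parallel cultures assesses cytotoxicity. Positive-direction fit relative to DMSO.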

Read-out in assay [2]: Plasminogen activator inhibitor-1 (PAI1), SERPINE1 (gene 5054)
The assay can be described thus: BSK_CASM3C_PAI1: BioMAP Diversity Plus: CASM3C Assay for Plasminogen activator inhibitor-1 (PAI1) Biomarker Activity (AID 2284284).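 Also: PAI-1 protein level measured by ELISA 24 h after dosing.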 As to conditions: primary human coronary artery smooth muscle cells.

Read-out in assay [3]: Monocyte Chemoattractant Protein-1 (MCP1), CCL2 (gene 6347)
The experiment in a line: BSK_hDFCGF_MCP1: BioMAP Diversity Plus: hDFCGF Assay for Monocyte Chemoattractant Protein-1 (MCP1) Biomarker Activity (AID 2284285). The settings on record: primary human foreskin fibroblasts. The essentials:
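Human foreskin fibroblasts (hDFCGF system) were exposed to compound and secreted MCP-1 was measured by ELISA after 24 hours. Activity was fitted relative to DMSO. Cytotoxicity was checked by SRB total-protein staining in parallel cultures.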

Read-out in assay [4]: Intercellular Adhesion Molecule 1 (ICAM1), ICAM1 (gene 3383)
The assay can be described thus: BSK_hDFCGF_ICAM1: BioMAP Diversity Plus: hDFCGF Assay for Intercellular Adhesion Molecule 1 (ICAM1) Biomarker Activity (AID 2284287). The settings on record: primary human foreskin fibroblasts. The method, boiled down: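 Primary human foreskin fibroblasts (hDFCGF system) dosed with chemical; ICAM-1 quantified by ELISA at 24 h relative to DMSO. Parallel SRB total-protein staining to assess overt cytotoxicity.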

Read-out in assay [5]: TIMP metallopeptidase inhibitor 2 (TIMP2), TIMP2 (gene 7077)
The assay can be described thus: BSK_hDFCGF_TIMP2: BioMAP Diversity Plus: hDFCGF Assay for TIMP metallopeptidase inhibitor 2 (TIMP2) Biomarker Activity (AID 2284289). As to conditions: primary human foreskin fibroblasts. The method, boiled down: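 Primary human foreskin fibroblasts in the hDFCGF system, dosed for 24 h; TIMP-2 level measured by ELISA, fitted in the positive direction against DMSO; cytotoxicity checked in parallel by sulforhodamine B total protein staining.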

Read-out in assay [6]: Thrombomodulin, THBD (gene 7056)
The experiment in a line: BSK_LPS_Thrombomodulin: BioMAP Diversity Plus: LPS Assay for Thrombomodulin Biomarker Activity (AID 2284296). As to conditions: primary human HUVEC with PBMC. The method, boiled down:
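Human umbilical vein endothelial cells co-cultured with PBMC and stimulated with LPS; cell-surface thrombomodulin measured by ELISA 24 hours after compound. Gain or loss versus DMSO; cytotoxicity checked by SRB staining in parallel cultures.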

A short description of assay [7]: IUF_NPC2c_oligodendrocyte_migration_120hr: Leibniz Research Institute for Environmental Medicine (IUF) 120-hour Neural Progenitor Cell Migration Assay for Oligodendrocyte Migration (NPC2c) (AID 2284297).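 Also: O4-positive oligodendrocyte migration distance divided by radial glia migration distance.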 The essentials:
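Human fetal neural progenitor spheres (0.3 mm) are plated on poly-D-lysine/laminin in N2 differentiation medium and exposed for 120 h, with half-medium renewal at day 3. Oligodendrocyte (O4+) migration distance comes from ICC imaging, normalised to radial glia migration.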

Assay [8] can be described thus: IUF_NPC2a_radial_glia_migration_120hr: Leibniz Research Institute for Environmental Medicine (IUF) 120-hour Neural Progenitor Cell Migration Assay for Radial Glia Migration (NPC2a) (AID 2284298). The method, boiled down:
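Human fetal-cortex neural progenitor spheres (0.3 mm) plated on poly-D-lysine/laminin in N2 differentiation medium, exposed 120 h at 37C with half-medium renewal at day 3. Radial glia migration distance (um) measured from Hoechst-stained nuclei images; DMSO baseline.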

A short description of assay [9]: IUF_NPC2a_radial_glia_migration_72hr: Leibniz Research Institute for Environmental Medicine (IUF) 72-hour Neural Progenitor Cell Migration Assay for Radial Glia Migration (NPC2a) (AID 2284299). The essentials:
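Migration out of plated human neural progenitor spheres is scored at 72 h as the distance in um from the sphere core edge to the edge of the migration area. Values are the mean of four manual measurements per well, normalised to DMSO.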

A short description of assay [10]: IUF_NPC2b_neuronal_migration_120hr: Leibniz Research Institute for Environmental Medicine (IUF) 120-hour Neural Progenitor Cell Migration Assay for Neuron Migration (NPC2b) (AID 2284300). The method, boiled down: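 0.3 mm hNPC spheres on poly-D-lysine/laminin in N2 differentiation medium exposed 120 h, half-medium refresh day 3; 7 concentrations, DMSO max 0.1%. Neuron (TUBB3) distance from sphere core by ICC imaging, normalised to radial glia migration.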

Assay [11] in a line: IUF_NPC3_neuronal_differentiation_120hr: Leibniz Research Institute for Environmental Medicine (IUF) 120-hour Neuronal Differentiation Assay (NPC3) (AID 2284301). The essentials: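 Human fetal (GW 16-19) neural progenitor spheres (0.3 mm) plated on poly-D-lysine/laminin in N2 differentiation medium, exposed 120 h at 37C with half-medium renewal day 3; 7 concentrations. TUBB3+ cells as % of Hoechst nuclei, CNN-identified; DMSO baseline.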

A short description of assay [12]: IUF_NPC4_neurite_length_120hr: Leibniz Research Institute for Environmental Medicine (IUF) 120-hour Neuronal Morphology Assay for Neurite Length (NPC4) (AID 2284302). The method, boiled down: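 Human fetal neural progenitor spheres (0.3 mm) plated on poly-D-lysine/laminin in N2 differentiation medium, exposed from day 0 for 120 h with half-medium refresh at day 3, 37C. Mean neurite length (um) of TUBB3-positive neurons from skeletonized immunostaining images; DMSO ≤0.1%.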

Read-out in another assay: CD69, CD69 (gene 969)
The experiment in a line: BSK_LPS_CD69: BioMAP Diversity Plus: LPS Assay for CD69 Biomarker Activity (AID 2284303). As to conditions: primary human HUVEC with PBMC. The method, boiled down: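 Human umbilical vein endothelial cells co-cultured with PBMC under LPS stimulation, chemical exposure 24 h; cell-surface CD69 measured by ELISA and fitted in the positive direction versus DMSO.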

A short description of assay [13]: IUF_NPC5_oligodendrocyte_differentiation_120hr: Leibniz Research Institute for Environmental Medicine (IUF) 120-hour Oligodendrocyte Differentiation Assay (NPC5) (AID 2284304; active = hit-call score of the fitted dose curve at least 0.9, where 1 is the maximum;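 also: primary human fetal neural progenitor spheres plated to migrate and differentiate; share of O4-positive cells among Hoechst nuclei found by CNN image analysis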). The essentials: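 Human fetal neural progenitor spheres (0.3 mm) plated on poly-D-lysine/laminin in N2 differentiation medium and exposed for 120 h at 7 concentrations, with half-medium renewal at day 3. O4-positive cells identified by CNN, expressed as percent of Hoechst nuclei.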

A short description of assay [14]: IUF_NPC4_neurite_area_120hr: Leibniz Research Institute for Environmental Medicine (IUF) 120-hour Neuronal Morphology Assay for Neurite Area (NPC4) (AID 2284305; active = hit-call score of the fitted dose curve at least 0.9, where 1 is the maximum). The essentials:
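Human fetal neural progenitor spheres (0.3 mm) plated on poly-D-lysine/laminin in N2 differentiation medium, exposed 120 h (7 concentrations, DMSO ≤0.1%, half-medium refresh day 3). Fixed, TUBB3 immunostained; mean neurite area per neuron by Omnisphero skeletonization.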

Assay [15] in a line: IUF_NPC2-5_cytotoxicity_72hr: Cytotoxicity Assessment at 72 hours in the Leibniz Research Institute for Environmental Medicine (IUF) Neural Progenitor Cell Migration and Differentiation Assay for Cytotoxicity (NPC2-5) (AID 2284306; active = hit-call score of the fitted dose curve at least 0.9, where 1 is the maximum;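 also: LDH release into supernatant measured by resorufin fluorescence marking membrane damage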). The method, boiled down:
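Human fetal primary neural progenitor spheres (0.3 mm) plated on poly-D-lysine/laminin in N2 differentiation medium, exposed from day 0 at 37C. LDH-dependent resazurin-to-resorufin fluorescence in supernatant at 72 h; 7 concentrations, DMSO at most 0.1%.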

Assay [16] can be described thus: IUF_NPC2-5_cytotoxicity_120hr: Cytotoxicity Assessment at 120 hours in the Leibniz Research Institute for Environmental Medicine (IUF) Neural Progenitor Cell Migration and Differentiation Assay (NPC2-5) (AID 2284307; active = hit-call score of the fitted dose curve at least 0.9, where 1 is the maximum;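 also: LDH released into supernatant as membrane damage marker via resorufin fluorescence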). The essentials:
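Human fetal (GW 16-19) neural progenitor spheres (0.3 mm) plated on poly-D-lysine/laminin in N2 differentiation medium, exposed 120 h with half-medium renewal at day 3; 7 concentrations plus solvent control, DMSO ≤0.1%. LDH release in supernatant read by resorufin fluorescence.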

The nature of assay [17]: IUF_NPC2-5_cell_number_120hr: Cell Number Assessment at 120 hours in the Leibniz Research Institute for Environmental Medicine (IUF) Neural Progenitor Cell Migration and Differentiation Assay (NPC2-5) (AID 2284308).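 Also: count of Hoechst-stained nuclei in migration zone around plated human neural progenitor spheres.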 The essentials: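 Human fetal neural progenitor spheres (0.3 mm) plated on poly-D-lysine/laminin in N2 differentiation medium, exposed five days across 7 concentrations with half-medium refresh at day 3. Hoechst-positive nuclei counted in migration area at 120 h, relative to DMSO.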

Assay [18] is described as follows: IUF_NPC2-5_viability_120hr: Viability Assessment at 120 hours in the Leibniz Research Institute for Environmental Medicine (IUF) Neural Progenitor Cell Migration and Differentiation Assay (NPC2-5) (AID 2284312). The essentials: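 Human fetal neural progenitor spheres (0.3 mm) plated on poly-D-lysine/laminin in N2 differentiation medium, exposed 120 h with half-medium refresh at day 3. Viability by alamar blue resazurin fluorescence; 7 concentrations, DMSO max 0.1%.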

Assay [19] in a line: IUF_NPC1_cytotoxicity_72hr: Cytotoxicity Assessment at 72 hours in the Leibniz Research Institute for Environmental Medicine (IUF) Neural Progenitor Cell Proliferation Assay (NPC1) (AID 2284332; active = hit-call score of the fitted dose curve at least 0.9, where 1 is the maximum;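 also: rising LDH signal means more cytotoxicity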). The method, boiled down:
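hNPC spheres (fetal brain, gestational week 16-19) grown under proliferative EGF/FGF conditions, pH 7.2-7.6, were treated continuously for 72 h. Cytotoxicity came from LDH-coupled resazurin fluorescence in each well's supernatant.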

The nature of assay [20]: CCTE_Mundy_HCI_iCellGluta_NOG_NeuronCount: CCTE's Neurite Outgrowth Assay in iCellGluta cells for Neuron Count, Mundy Lab (AID 2284340; active = hit-call score of the fitted dose curve at least 0.9, where 1 is the maximum;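 also: cells fixed about 48 h after compound addition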). The essentials: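 Neuron count read by automated high-content imaging of Hoechst 33342 and betaIII-tubulin/Alexa Fluor-488 labelling in human iPSC glutamatergic neurons. Activity fitted relative to DMSO.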
The nature of assay [21]: CCTE_Mundy_HCI_iCellGluta_NOG_NeuriteCount: CCTE's Neurite Outgrowth Assay in iCellGluta cells for Neurite Count, Mundy Lab (AID 2284342; active = hit-call score of the fitted dose curve at least 0.9, where 1 is the maximum;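 also: chemical exposure about 48 hours starting 2 hours after plating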).

Turning to `[Cd+2].[Cl-].[Cl-]`, the AC50 in assay [1] was 32 µM (active) and 27.7 µM (active); in [2] it was 10.9 µM (active) and 13.8 µM (active); in assay [3], 4.82 µM (active) and 1.76 µM (active); in assay [4], 9.72 µM (active) and 13.9 µM (active); in assay [5], 3.97 µM (active) and 2.93 µM (active); in assay [7], 15.1 µM (active). In addition, the AC50 in assay [8] was 8.38 µM (active); in [9], 8.95 µM (active); in assay [10], 17.7 µM (active); in assay [11] it was 0.00342 µM (active); in assay [12], 7.58 µM (active); with CD69, CD69 (gene 969), 7.19 µM (active). The AC50 in assay [13] was 17.5 µM (active); in assay [14] it was 15.6 µM (active); in assay [15] it was 13.5 µM (active); in [16], 11.2 µM (active); in assay [17], 4.7 µM (active); in assay [18], 6.4 µM (active). Further, the AC50 in [20] was 15 µM (active); in assay [21] it was 11.4 µM (active). Also, the outcome in [6] was “inactive”; with CD69, CD69 (gene 969), “inactive”; in assay [19], “inactive”.

A word on the AC50: it is the concentration giving half of the maximal activity seen.
